# Screening data as filed in PubChem BioAssay.
# Most compounds without a hit are left out; they make up all but 4% or so of the library.
# FAS TE block = FAS thioesterase (human) inhibition | inhibition, % at 15 µM | recombinant FAS-TE, OMFH fluorogenic substrate, fluorescence endpoint | 360,000 tested, 0.67% active;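 active = compounds whose normalised, plate-corrected inhibition of enzyme fluorescence in the single-dose primary screen is 50% or more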;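 note: 0% = DMSO with enzyme and 100% = substrate without enzyme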
# GRIN3A LBD mod = modulates the human NR3A ligand-binding domain | NR3A LBD differential scanning fluorimetry, Tm shift; 0% = protein alone, 100% = glycine-bound protein | Tm shift relative to glycine control, % at 25 µM | 340,000 tested, 2.5% active | AID 1259313;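 active = melting temperature shift of at least 10% of the positive control shift, at one fixed dose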
# aDG glyco act = alpha-DG glycosylation activation; Pro5-aDG cells, alpha-DG glycosylation AlphaScreen (IIH6); 0% Pro5, 100% B10-LARGE cell signal; activation, % at 10 µM; 360,000 tested, 0.22% active; AID 624168;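 active = activation of at least 8% versus controls, or a plate z-score of at least 8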;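 note: Pro5 are CHO cells carrying HIG-tagged alpha-DG that lacks glycosylation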
# ADAM17 inh = inhibitors of human ADAM17; P78536; recombinant ADAM17, EDANS/DABCYL FRET peptide cleavage; inhibition, % at 6.95 µM; 370,000 tested, 0.83% active; AID 720648;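 active = inhibition above the mean of compounds lying between control limits plus 3 SD, set per campaign, cut at about 8.5% in these data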;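 note: 0% = DMSO-only wells as the low control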
# Target sequence (P78536 215-824 limits assumed): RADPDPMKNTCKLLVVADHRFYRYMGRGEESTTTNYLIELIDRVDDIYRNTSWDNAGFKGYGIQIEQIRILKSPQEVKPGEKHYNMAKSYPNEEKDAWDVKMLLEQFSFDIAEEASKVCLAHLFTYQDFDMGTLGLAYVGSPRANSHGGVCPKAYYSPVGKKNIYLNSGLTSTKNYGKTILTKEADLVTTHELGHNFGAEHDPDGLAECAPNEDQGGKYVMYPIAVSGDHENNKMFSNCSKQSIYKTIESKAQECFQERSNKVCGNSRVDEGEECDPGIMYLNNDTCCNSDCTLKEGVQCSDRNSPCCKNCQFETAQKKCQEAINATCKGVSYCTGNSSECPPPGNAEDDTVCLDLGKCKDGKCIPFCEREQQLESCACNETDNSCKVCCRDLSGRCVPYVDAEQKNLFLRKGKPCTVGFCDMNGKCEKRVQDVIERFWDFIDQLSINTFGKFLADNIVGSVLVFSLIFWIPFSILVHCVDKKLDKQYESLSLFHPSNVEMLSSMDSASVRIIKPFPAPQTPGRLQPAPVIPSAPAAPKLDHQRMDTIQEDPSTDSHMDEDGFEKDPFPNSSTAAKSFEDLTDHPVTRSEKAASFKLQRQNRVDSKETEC
# ADAM10 inh = inhibits human ADAM10. O14672. recombinant ADAM10, EDANS/DABCYL FRET peptide cleavage, 3 h. inhibition, % at 7 µM. 370,000 tested, 0.62% active. AID 720582;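 active = inhibition above a per-campaign cutoff equal to the mean of compounds falling between control-based bounds plus 3 SD, cut at about 20% in these data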;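 note: 0% = DMSO wells while the 100% control is not disclosed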
# ADAM10 confirm = human ADAM10 inhibition, confirmation; shares compounds with ADAM10 inh; ADAM10 QFRET peptide cleavage, EDANS fluorescence; inhibition, % at 6.95 µM; 2,100 tested, 1% active; AID 743208;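 active = inhibition above about 20% chosen separately for each screening run, limit read from the data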;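 note: 0% = DMSO wells and 100% = marimastat wells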
# ADAM17 counter = ADAM17 inhibition, counter-screen for ADAM10 exosite hits; AID 743214; 2,100 tested, 0.5% active; inhibition, % at 6.95 µM; shares compounds with ADAM10 inh; ADAM17 QFRET peptide cleavage, EDANS fluorescence;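 active = mean triplicate inhibition above the solvent-only control wells' mean plus 3 SD, cut at about 12% in these data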;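 note: 0% = DMSO wells and 100% = marimastat wells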
# * = called active by the depositor; i = inactive; x = no result given.
SMILES,FAS TE block,GRIN3A LBD mod,aDG glyco act,ADAM17 inh,ADAM10 inh,ADAM10 confirm,ADAM17 counter
CN(C)CCCN1c2ccc([N+](=O)[O-])cc2CCc2cc([N+](=O)[O-])ccc21,6,-5,1,8,23*,0,1
Cn1cccc1C1C(C#N)=C(N)OC2=C1C(=O)CC(C)(C)C2 (stereo not given),-5,0,0,2,-2,x,x
O=c1c2c3c(sc2ncn1/N=C/c1ccc([N+](=O)[O-])o1)CCCC3,3,0,2,0,-2,x,x
Cn1cccc1-c1cc(C(=O)N/N=C/c2ccc(F)cc2)[nH]n1,-2,9,0,-1,-1,x,x
CCC(c1nnnn1C(C)C)N1CCN(C2CCCC2)CC1 (stereo not given),-6,0,0,1,74*,-3,0
CCOc1ccc(NC(=S)Nc2cc(-c3ccccc3)[nH]n2)cc1,12,14*,0,4,23*,6,1
O=C(NCCNc1ccc([N+](=O)[O-])cc1C(F)(F)F)c1cccc(F)c1,25,-1,1,-2,20*,1,0
Cc1ccc(-n2c(COc3ccccc3)nnc2SCC(=O)Nc2ccc3c(c2)OCO3)cc1,x,x,x,8,20*,4,1
Cc1ccc(C)c(OCC(=O)Nc2ccc3c(c2)OCO3)c1C,14,0,0,7,20*,1,0
Cn1c(C2=C(O)CN(c3ccc4c(c3)OCCO4)C2=N)nc2ccccc21,-8,-2,0,-2,3,x,x
COc1ccc([N+](=O)[O-])cc1NC(=O)CCN1CCOCC1,10,3,0,-5,-1,x,x
CCCC[C@@H]1CC2=C(C(=O)OC(C)(C)O2)[C@H](c2ccc(C(C)C)cc2)O1,29,x,0,-2,-5,x,x
COc1ccc([C@@H]2[C@@H]3C(=O)N(C(C)(C)C)C(=O)[C@@H]3[C@]3(Cc4ccccc4)C(=O)N(c4ccc(OC)cc4)C(=O)N23)cc1,12,-2,0,2,23*,1,0
O=S(=O)(c1ccc(OC(F)(F)F)cc1)N1CCC(O)(c2cccc(C(F)(F)F)c2)CC1,23,2,0,7,21*,5,1
CCOc1ccc(C(=O)NN2C(=O)C3C4C=CC(O4)C3C2=O)cc1 (stereo not given),-4,-2,0,-2,4,x,x
C=CCNC(=O)C1CC1(c1cccc(C)c1)c1cccc(C)c1 (stereo not given),0,1,0,2,-3,x,x
CCc1nnc(NC(=O)CSc2ccc(-c3ccc(-n4cccn4)cc3)nn2)s1,-8,35*,0,-3,54*,0,0
Cc1ccc(S(=O)(=O)N(C)C)cc1NC(=O)C1CCC1,-4,2,0,2,-2,x,x
Nc1cc([N+](=O)[O-])cc2oc(-c3ccccc3)cc12,18,6,0,5,25*,2,2
COC(=O)c1cnc(Nc2nc(C(N)COCc3ccccc3)cs2)nc1C(F)(F)F (stereo not given),-32,x,1,5,22*,3,1
COc1ccccc1NS(=O)(=O)c1cc(NC(=O)C(C)(C)C)ccc1N1CCOCC1,5,1,0,1,6,x,x
COC(=O)[C@]1(CC(C)C)N[C@H](c2ccc(-c3cccc(Cl)c3)cc2)[C@@H]2C(=O)N(C)C(=O)[C@@H]21,35,0,0,6,23*,8,2
Cc1csc(NC(=O)c2cccc(Cn3nc(C)c(Br)c3C)c2)n1,9,-32,1,3,20*,4,1
O=C(O)Cn1nnnc1SCC(=O)Nc1ccc(OC(F)(F)F)cc1,-7,1,0,-5,82*,-1,0
CNC(=O)CS(=O)(=O)CC(=O)Nc1cc(OCCOC)c(Cl)cc1Cl,-3,-1,0,0,-2,x,x
SMILES,FAS TE block,GRIN3A LBD mod,aDG glyco act,ADAM17 inh,ADAM10 inh,ADAM10 confirm,ADAM17 counter
O=C(O)c1cc(-c2cccs2)nc2ccc(F)cc12,-6,2,0,i,i,x,x
Brc1ccc2[nH]c3c(N4CCc5ccccc5C4)ncnc3c2c1,x,6,x,x,x,x,x
CC(Nc1nc(-c2ccccc2)nc2ccccc12)c1ccccc1 (stereo not given),30,8,0,11*,29*,9,3
O=c1[nH]cnc2c1nnn2Cc1ccccc1,-4,-1,0,-4,2,x,x
CCOC(=O)CCCNC(=O)OC1CCC12CCC(c1ccccc1)CC2 (stereo not given),x,x,x,2,3,x,x
O=C1/C(=C/c2cccs2)SC(=S)N1CCCC(=O)N(CCO)c1ccccc1,8,4,0,1,24*,0,1
Cc1cc(C)c(OCC(=O)Nc2cccc(NC(=O)c3ccco3)c2)c(Br)c1,30,-10,1,8,21*,6,2
O=C1CN(S(=O)(=O)c2ccc(Br)cc2)c2ccccc2N1,2,1,0,-3,-11,x,x
O=C(C1CCC(Cn2c(=O)[nH]c3ccccc3c2=O)CC1)N1CCN(c2ccccc2)CC1 (stereo not given),-3,1,0,1,-2,x,x
O=[N+]([O-])c1ccc(Nc2ccccc2O)c2nonc12,-4,-5,0,4,20*,0,0
Cc1cc(C)c(C(=O)OCC(=O)Nc2cccc(S(=O)(=O)N3CCCCC3)c2)c(C)c1,22,6,0,13*,28*,8,4
CCCCNC(=O)CSc1nc(CCC)nc2ccccc12,-1,-17,0,-2,-2,x,x
Nc1nc(SCC(=O)c2ccc(Br)s2)n[nH]1,-10,1,0,-2,-2,x,x
COc1ccc(CNC(=O)c2ccc(-c3ccc(F)c(F)c3)c3ccoc23)cc1OC,20,x,1,8,21*,9,2
COc1cc(NC(=O)c2cc(-c3ccccc3Cl)on2)cc(OC)c1OC,35,-24,0,3,33*,4,1
C=CCOc1c(CNc2ccc(C(=O)O)cc2)cccc1OCC,-5,0,0,-6,-7,x,x
O=C(NCc1cccs1)c1ccc([N+](=O)[O-])cc1,3,5,0,6,24*,-1,0
CC(C)(C)c1cc(C(=O)NCc2ccco2)ccn1,-4,-1,0,-2,-5,x,x
CCOc1ccc(N2C(=O)/C(=C/c3ccccc3OCC(=O)OC)N(CC(=O)OC)C2=S)cc1,17,-4,0,5,15,x,x
